# Reference: the supplement of paper PMC11732987, “Enantioselective OTUD7B fragment discovery through chemoproteomics screening and high-throughput optimisation” (Communications Chemistry, 2025)
# Values without a mark were called inactive.
# What was measured:
# Test in all cases: log2 ratio of Biotin-Ahx-Ub-VS probe labelling (fragment/DMSO); higher = less target engagement (more negative = stronger competition), active = hit call of the paper (q ≤ 0.05, log2 ratio ≤ -1)
# Details in all cases: compound concentration: 200 uM; treatment time: 3 h
# [1] = target: T1, OTUD6B (UniProt Q8N6M0)
# T1 sequence (whole entry): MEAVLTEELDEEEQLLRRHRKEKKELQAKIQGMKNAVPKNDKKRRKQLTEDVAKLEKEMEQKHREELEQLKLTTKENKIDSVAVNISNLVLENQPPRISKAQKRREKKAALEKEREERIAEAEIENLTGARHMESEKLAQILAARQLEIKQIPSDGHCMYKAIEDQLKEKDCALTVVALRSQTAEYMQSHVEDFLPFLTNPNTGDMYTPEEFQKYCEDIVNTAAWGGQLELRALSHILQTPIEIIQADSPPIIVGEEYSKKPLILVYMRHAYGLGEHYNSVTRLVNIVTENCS
# Summary of the method: (§1)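 Average log2 ratios of fragment over vehicle were obtained by unpaired t-test from global-median-normalised Spectronaut label-free quantities. Proteins with ≥2 unique peptides were included. HEK293T lysate (495 µg per sample) was treated in triplicate with fragment at 200 µM or vehicle for 3 h, then with Biotin-Ahx-Ub-VS at 0.5 µM final for 1 h, and labelled DUBs were NeutrAvidin-enriched and run by diaPASEF LC-MS/MS.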
# [2] = target: T2, OTUD7B (UniProt Q6GQQ9)
# T2 sequence (whole entry): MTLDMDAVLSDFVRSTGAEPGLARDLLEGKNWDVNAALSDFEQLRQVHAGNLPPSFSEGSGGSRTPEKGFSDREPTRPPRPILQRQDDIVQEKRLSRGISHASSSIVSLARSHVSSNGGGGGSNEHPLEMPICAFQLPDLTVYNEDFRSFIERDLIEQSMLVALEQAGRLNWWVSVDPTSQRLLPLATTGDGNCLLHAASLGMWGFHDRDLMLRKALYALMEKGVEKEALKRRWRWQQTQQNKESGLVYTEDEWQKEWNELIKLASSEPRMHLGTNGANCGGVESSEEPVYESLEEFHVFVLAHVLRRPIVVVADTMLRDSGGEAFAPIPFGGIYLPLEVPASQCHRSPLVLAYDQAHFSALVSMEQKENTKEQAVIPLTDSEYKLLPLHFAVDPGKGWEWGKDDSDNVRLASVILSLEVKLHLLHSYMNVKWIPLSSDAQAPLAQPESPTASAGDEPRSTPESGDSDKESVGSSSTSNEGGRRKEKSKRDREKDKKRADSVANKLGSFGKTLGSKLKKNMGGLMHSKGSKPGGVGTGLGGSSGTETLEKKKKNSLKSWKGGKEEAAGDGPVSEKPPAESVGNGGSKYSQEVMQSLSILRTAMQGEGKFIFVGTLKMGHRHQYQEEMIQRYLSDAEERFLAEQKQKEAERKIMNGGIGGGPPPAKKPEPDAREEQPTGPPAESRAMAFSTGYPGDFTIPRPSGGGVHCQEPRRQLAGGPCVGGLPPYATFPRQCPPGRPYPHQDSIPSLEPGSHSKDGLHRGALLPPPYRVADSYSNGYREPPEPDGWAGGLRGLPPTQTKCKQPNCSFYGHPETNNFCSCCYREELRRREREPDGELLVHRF
# Summary of the method: as §1
# [3] = target: PRPF8 (UniProt Q6P2Q9)
# Summary of the method: as §1
# [4] = target: T3, PSMD7 (UniProt P51665)
# T3 sequence (whole entry): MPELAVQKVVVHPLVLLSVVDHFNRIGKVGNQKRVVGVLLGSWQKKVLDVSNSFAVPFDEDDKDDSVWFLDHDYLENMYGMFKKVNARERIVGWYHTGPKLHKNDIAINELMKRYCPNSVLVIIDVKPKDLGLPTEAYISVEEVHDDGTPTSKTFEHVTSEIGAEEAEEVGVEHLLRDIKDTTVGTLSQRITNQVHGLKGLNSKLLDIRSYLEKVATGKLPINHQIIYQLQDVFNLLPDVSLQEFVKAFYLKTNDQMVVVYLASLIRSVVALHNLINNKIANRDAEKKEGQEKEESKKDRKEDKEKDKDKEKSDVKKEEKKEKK
# Summary of the method: as §1
# [5] = target: UCHL1 (UniProt P09936)
# UCHL1, sequence (P09936 whole entry, looked up): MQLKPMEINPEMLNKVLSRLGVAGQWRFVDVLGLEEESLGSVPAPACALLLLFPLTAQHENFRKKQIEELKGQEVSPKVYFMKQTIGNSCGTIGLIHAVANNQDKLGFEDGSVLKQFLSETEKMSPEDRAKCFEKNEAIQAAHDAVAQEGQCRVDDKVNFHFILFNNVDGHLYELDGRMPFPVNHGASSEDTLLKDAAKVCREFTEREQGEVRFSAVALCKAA
# Summary of the method: as §1
# [6] = target: T4, UCHL3 (UniProt P15374)
# T4 sequence (whole entry): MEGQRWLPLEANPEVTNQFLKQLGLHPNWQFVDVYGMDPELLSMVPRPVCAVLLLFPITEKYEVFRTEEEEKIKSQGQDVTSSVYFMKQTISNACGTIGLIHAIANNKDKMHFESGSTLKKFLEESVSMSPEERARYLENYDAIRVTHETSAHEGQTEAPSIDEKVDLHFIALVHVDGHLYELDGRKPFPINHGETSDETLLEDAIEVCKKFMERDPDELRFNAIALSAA
# Summary of the method: as §1
# [7] = target: T5, UCHL5 (UniProt Q9Y5K5)
# T5 sequence (whole entry): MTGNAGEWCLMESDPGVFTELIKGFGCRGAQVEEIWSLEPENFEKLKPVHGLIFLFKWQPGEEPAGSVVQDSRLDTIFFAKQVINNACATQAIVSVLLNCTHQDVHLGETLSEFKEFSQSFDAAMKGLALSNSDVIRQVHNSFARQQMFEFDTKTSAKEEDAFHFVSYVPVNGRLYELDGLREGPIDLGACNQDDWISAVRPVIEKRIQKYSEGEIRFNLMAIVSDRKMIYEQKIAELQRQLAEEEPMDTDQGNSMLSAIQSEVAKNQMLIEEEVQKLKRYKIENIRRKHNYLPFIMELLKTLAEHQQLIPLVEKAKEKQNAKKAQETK
# Summary of the method: as §1
# [8] = target: USP10 (UniProt Q14694)
# USP10, sequence (Q14694 whole entry): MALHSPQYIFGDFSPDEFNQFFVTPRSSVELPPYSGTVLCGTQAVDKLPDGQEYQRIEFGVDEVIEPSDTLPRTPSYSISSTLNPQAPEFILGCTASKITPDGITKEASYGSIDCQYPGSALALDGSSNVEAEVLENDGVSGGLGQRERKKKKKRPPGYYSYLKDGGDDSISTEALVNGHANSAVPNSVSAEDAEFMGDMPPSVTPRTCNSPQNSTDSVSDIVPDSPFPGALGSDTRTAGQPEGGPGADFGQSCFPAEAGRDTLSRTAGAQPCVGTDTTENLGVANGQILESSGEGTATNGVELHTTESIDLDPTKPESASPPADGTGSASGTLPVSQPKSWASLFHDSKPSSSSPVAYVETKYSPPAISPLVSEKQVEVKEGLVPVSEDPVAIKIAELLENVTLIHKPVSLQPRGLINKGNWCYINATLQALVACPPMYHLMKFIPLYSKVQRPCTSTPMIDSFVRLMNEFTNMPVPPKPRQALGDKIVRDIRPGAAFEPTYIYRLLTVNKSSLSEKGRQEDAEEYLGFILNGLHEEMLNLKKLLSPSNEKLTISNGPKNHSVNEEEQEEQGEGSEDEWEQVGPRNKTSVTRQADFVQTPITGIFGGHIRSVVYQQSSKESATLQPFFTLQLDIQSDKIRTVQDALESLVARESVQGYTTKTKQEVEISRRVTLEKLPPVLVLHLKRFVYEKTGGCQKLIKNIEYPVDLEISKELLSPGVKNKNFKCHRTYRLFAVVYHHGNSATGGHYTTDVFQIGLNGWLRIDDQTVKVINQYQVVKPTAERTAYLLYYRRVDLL
# Summary of the method: as §1
# [9] = target: T6, USP15 (UniProt Q9Y4E8)
# T6 sequence (whole entry): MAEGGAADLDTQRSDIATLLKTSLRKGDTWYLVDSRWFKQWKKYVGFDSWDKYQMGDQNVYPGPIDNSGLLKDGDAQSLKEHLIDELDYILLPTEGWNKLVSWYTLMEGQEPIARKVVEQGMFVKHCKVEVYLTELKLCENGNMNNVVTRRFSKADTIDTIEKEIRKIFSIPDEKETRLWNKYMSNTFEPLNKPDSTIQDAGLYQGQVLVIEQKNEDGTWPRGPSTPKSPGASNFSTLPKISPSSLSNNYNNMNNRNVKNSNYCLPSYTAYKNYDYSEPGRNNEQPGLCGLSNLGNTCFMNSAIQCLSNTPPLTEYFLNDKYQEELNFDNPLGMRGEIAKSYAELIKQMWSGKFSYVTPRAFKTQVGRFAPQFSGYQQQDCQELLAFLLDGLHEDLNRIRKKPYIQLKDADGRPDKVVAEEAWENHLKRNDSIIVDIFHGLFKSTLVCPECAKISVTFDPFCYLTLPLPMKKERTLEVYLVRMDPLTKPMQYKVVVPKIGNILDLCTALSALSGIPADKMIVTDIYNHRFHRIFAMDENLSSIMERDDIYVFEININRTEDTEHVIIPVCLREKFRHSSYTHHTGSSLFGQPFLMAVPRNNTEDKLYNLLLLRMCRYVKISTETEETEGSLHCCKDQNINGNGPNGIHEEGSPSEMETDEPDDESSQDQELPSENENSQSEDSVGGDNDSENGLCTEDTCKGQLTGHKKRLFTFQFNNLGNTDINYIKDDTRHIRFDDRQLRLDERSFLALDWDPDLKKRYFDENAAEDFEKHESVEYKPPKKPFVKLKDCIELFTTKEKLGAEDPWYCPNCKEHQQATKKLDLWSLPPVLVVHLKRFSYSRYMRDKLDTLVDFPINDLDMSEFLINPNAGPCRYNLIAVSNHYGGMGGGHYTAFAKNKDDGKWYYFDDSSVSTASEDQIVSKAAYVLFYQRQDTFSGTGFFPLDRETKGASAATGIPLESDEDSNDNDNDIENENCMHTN
# Summary of the method: as §1
# [10] = target: USP16 (UniProt Q9Y5T5)
# USP16, sequence (Q9Y5T5 whole entry, looked up): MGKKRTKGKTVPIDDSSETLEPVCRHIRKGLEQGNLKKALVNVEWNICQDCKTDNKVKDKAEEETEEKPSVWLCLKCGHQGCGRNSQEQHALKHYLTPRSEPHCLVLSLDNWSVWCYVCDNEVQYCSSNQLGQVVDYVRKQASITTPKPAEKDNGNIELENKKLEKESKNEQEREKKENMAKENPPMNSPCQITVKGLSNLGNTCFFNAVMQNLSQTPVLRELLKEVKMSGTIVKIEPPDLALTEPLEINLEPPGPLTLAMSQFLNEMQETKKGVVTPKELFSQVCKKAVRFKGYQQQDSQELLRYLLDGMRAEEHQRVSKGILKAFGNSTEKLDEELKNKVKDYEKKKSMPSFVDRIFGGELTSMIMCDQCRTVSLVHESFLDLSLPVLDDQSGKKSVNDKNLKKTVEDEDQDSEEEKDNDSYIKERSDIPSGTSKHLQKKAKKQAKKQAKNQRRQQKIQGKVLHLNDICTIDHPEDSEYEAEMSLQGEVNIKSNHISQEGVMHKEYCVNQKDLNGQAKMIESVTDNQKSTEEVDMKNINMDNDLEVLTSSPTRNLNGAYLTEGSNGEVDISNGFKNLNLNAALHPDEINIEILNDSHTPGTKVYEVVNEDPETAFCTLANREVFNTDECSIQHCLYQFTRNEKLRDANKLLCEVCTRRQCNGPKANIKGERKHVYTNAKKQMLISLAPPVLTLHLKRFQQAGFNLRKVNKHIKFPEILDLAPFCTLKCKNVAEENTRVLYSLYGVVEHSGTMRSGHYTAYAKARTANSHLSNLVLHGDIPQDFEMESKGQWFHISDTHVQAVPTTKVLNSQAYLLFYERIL
# Summary of the method: as §1
smiles,measurement,setting,value
O=C(CCl)NCc1ccc2c(c1)OCO2,log2 ratio of Biotin-Ahx-Ub-VS probe labelling,[1],0.00826
same,log2 ratio of Biotin-Ahx-Ub-VS probe labelling,[2],-0.843
same,log2 ratio of Biotin-Ahx-Ub-VS probe labelling,[3],-0.215
same,log2 ratio of Biotin-Ahx-Ub-VS probe labelling,[4],-0.228
same,log2 ratio of Biotin-Ahx-Ub-VS probe labelling,[5],-1.36 (active)
same,log2 ratio of Biotin-Ahx-Ub-VS probe labelling,[6],-0.0636
same,log2 ratio of Biotin-Ahx-Ub-VS probe labelling,[7],-0.325
same,log2 ratio of Biotin-Ahx-Ub-VS probe labelling,[8],-0.00649
same,log2 ratio of Biotin-Ahx-Ub-VS probe labelling,[9],-0.0739
same,log2 ratio of Biotin-Ahx-Ub-VS probe labelling,[10],0.0675
